In the OligoGym collection:

target: TAAR8; assay: pooled miR-30 sensor sort-seq; sequence = guide strand; conditions: shRNA
Note: reference of the scale not given here.

Sequence | sensor-assay potency score (higher = more potent)
TAATATATCAACTGTATACGGT | -0.194
TAGCCTTTAAAACATCTCCACT | -0.818
TAATGGTTGATGAACTAGCCTT | -0.64
TATAGCTTGTTGTTTAGCTATA | -1.63
TAATAAGCACTCCAACAGCAAA | -1.57
TTATAGCTTGTTGTTTAGCTAT | -0.98
TCAATTAATATATCAACTGTAT | -0.769

target: TAC4; assay: as above; conditions: shRNA

Sequence | sensor-assay potency score (higher = more potent)
TTCTGTGAACAGGCTTCTCTTG | -0.693
TGCAGCTGGAGCTGAATGCTGG | -1.1
TCTCTGCCTTTTTTTCTCCTTG | -0.948
TGAACAGGCTTCTCTTGCCCAG | -1.26
TCATCCTCTCTGCCTTCTGTGA | -1.57
TATGCTTTTTTTCTCCTTGGCT | -0.257
TCTGTGAACAGGCTTCTCTTGC | -0.505
TGCTTCAGTGCTGAGTGTCTGT | -0.405
TGCTTTTTTTCTCCTTGGCTGG | -1.36
TCTGCCTTCTGTGAACAGGCTT | -0.554
TTCCTCTCCACCATCACCTGCC | 0.531
TTTTTTTCTCCTTGGCTGGATC | -1.14
